From PubChem BioAssay AID651692 (Broad Institute, 2012)
Entries with a potency or affinity are not part of this list. Activity calls are given as the source filed them.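 How the source made its calls: active means fitted half-maximal concentration for loss of cell signal no higher than twice the top valid tested concentration; inconclusive means flat curve at 30 to 70% inhibition, or poor fit; inactive means flat within 30%, signal rise, or potency above limit.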

Assay: MDA-MB-231 cell growth inhibition, dose response, cytotoxicity control for RAD54 inhibitor project, CellTiter-Glo luminescence, cherry-pick (AID 651692);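 further: more negative values mean stronger loss of viable cell signal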
Conditions: MDA-MB-231 viability, 24 h; series mostly up to 26 µM

| SMILES | outcome |
| --- | --- |
| Cc1ccc(-c2nc(N(C)C3CCN(C)CC3)c3ccccc3n2)cc1 | inactive |
| Nc1ccnn1C1CCNCC1 | inactive |
| CN1CCC(N(C)c2nc(-c3ccccc3)nc3ccccc23)CC1 | inactive |
| Nc1ccc(C2(c3ccc(N)cc3)CN3CCC2CC3)cc1 | inactive |
| CN1CCN(c2cc(N3CCNCC3)ccc2[N+](=O)[O-])CC1 | inactive |
| CCNCCNc1ccc([N+](=O)[O-])c2cccnc12 | inactive |
| CCN1CCN(c2ccc(N)c(C)c2)CC1 | inactive |
| COc1ccc2c(c1)[nH]c1c(C)nccc12 | inactive |
| CN1CCN(c2ccc(N)cc2)CC1 | inactive |
| Cc1nccc2c1[nH]c1ccccc12 | inactive |
| CC(Cc1ccccc1)NCC(=O)Nc1cc(N(C)C)nc2ccccc12 (stereo not drawn) | inactive |
| O=C(NC1CN2CCC1CC2)c1cc(Cl)c([N+](=O)[O-])c2nc[nH]c12 (stereo not drawn) | inactive |
| Nc1ccc(CCN2CCCC2)cc1 | inactive |
